Experimental data: the supplement of paper PMC3334620
Over roughly 33,000 sequences, “E-score (-0.5 to 0.5)” has its median near -0.017; the highest 2% begin near 0.3. This excerpt belongs to a sample that is enriched for the highest values.

These sequences were tested against T1, Sut1 (UniProt P53032) (assay: PBM E-score (8-mer binding enrichment) (E-score (-0.5 to 0.5)); higher = stronger / more preferred TF binding). Details: protein concentration: 200 nM; construct: GST-full length.
T1 sequence: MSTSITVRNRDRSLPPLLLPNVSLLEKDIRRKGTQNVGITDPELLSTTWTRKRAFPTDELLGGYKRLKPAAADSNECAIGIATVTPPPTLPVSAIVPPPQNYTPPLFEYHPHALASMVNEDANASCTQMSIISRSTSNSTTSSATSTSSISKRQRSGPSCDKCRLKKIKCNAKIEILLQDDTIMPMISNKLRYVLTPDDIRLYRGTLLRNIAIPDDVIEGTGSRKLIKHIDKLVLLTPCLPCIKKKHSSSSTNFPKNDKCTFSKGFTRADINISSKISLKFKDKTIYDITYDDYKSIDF
Experimental: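 Universal 'all 10-mer' protein binding microarrays (Agilent AMADID 015681) probed with GST-tagged S. cerevisiae TFs (full-length or DBD) made by in vitro transcription/translation (PURExpress), about 100-200 nM. Bound TF was detected with fluorescent anti-GST. Each ungapped 8-mer (which stands for itself and its reverse complement) is scored by the PBM enrichment score (E-score), a modified Wilcoxon-Mann-Whitney statistic from -0.5 to +0.5, computed with the Universal PBM Analysis Suite. Scale: above 0.35 generally sequence-specific binding.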

Sequence | PBM E-score
CAATTCCG | 0.305
ACTCACAG | 0.0594
AATTATAT | 0.212
CAGCAAAG | -0.0349
AATGTATA | 0.298
CCCTCCGC | -0.318
CTATCGGA | 0.337
ATTATATG | 0.134
CGTCCGAC | -0.14
GGGACCAA | -0.115
GCAGGGAA | 0.0261
CCTATAAA | -0.0583
TGTCTCAA | -0.115
ATATGCAC | 0.133
CGAGGAAG | 0.0543
CATCTAAA | 0.0229
ATCCAGAC | -0.0133
CATTGAAA | 0.249
AATCCGGG | 0.103
ATACCGGC | -0.0331
GTAGCTCA | -0.0732
CACCCTAC | -0.161
GATATTGA | 0.234

Sequence | PBM E-score
CAGGAGTA | -0.157
AGGAGTCC | 0.202
ATTAGACC | -0.183
ATCTGCAG | 0.0906
TCGGATAA | 0.318
AAATTTAG | 0.254
CATTATTC | 0.231
AGTTTTAA | 0.341
AGAGTAGA | 0.163
GCTTCGCA | -0.197
AATCCGGA | 0.368
GCCTAGGA | -0.122
AAGAAAAG | 0.116
GAAACTCC | 0.345
CAATCGGA | 0.286
CCGTTGGA | 0.0326
ATCCCAGC | -0.107
ACGTATAG | 0.0316
GCTACTCA | 0.0293
AAACGGAG | 0.37
ACTGCTTA | 0.0551
GCCGGCGA | 0.0246
CCGGAAAA | 0.37

Sequence | PBM E-score
GGACCGGA | 0.34
ATATTATC | 0.223
TACTCCGA | 0.491
CGCGACAC | 0.0583
AGCTATGC | -0.227
GATGCTCC | 0.17
AGCCGGAA | 0.233
TCATTAAA | 0.315
GCCCGACA | -0.106
ACTATGGG | -0.155
ATAATTTC | 0.242
GAGAATCA | 0.0959
AGTCCAGA | 0.0785
GACCCGTC | -0.239
CCGATAAA | 0.343
AATCTCCG | 0.454
TACCCCGA | 0.324
GACTCGCA | -0.0641
ATTAATTC | 0.298
GCCGAGGA | 0.1
CCAACTCC | 0.387
GACCGGGC | -0.0226
CAATATAC | 0.144

Sequence | PBM E-score
CATAGGGG | -0.348
CCGGAGCC | 0.396
GGTTCGAA | 0.14
AATTATAG | 0.257
AGTGCATG | -0.0963
CTATCAAC | 0.208
ATAACTCC | 0.365
ATCCGCGC | -0.0272
CTTAATAA | 0.217
CTACGGAA | 0.0897
CGGAGCAC | 0.175
ACGTAGGC | -0.171
TCCGAAAA | 0.353
CGGGCCCA | -0.109
GAAATCCC | -0.0066
GCTCCGCC | 0.0486
CTAGGTGA | -0.168
AACTTTAG | 0.189
TTATCCAA | 0.3
GGCTCCCA | -0.12
GCGGCCCA | 0.00935
GTCCCGCA | -0.159
AACACTAT | 0.266

Sequence | PBM E-score
GAACCCTC | -0.17
AGACTCCT | -0.142
AGAGTTCA | -0.0646
CAGCTTGG | 0.0282
ATTTCTTA | 0.0841
GGAACTCA | -0.0534
ACCGACAC | 0.0514
GTCCTCAC | -0.0725
CAGAAGAC | -0.17
GAGTTGAA | 0.18
AGGTTAGG | -0.0421
CGGAGTCC | 0.486
CATACTCA | -0.0521
GCATCGTA | -0.0143
AGGCCCAC | -0.387
CCCAAACC | -0.0698
CGCAACCC | 0.023
CTGCTATC | 0.134
CTAATTTC | 0.299
GGAGTAAA | 0.333
ACGGAGTC | 0.46
CCATACAA | 0.0626
